# Measured values taken from PubChem BioAssay (Tox21).
# Several values for one entry are separate records, joined by “and”; a condition that tells them apart may be missing. Equal entries are not always repeated. Results filed as inconclusive are left out. A call without a number means that no potency is given here. Some structures have more than one record in an assay (separate samples or runs), and their calls can disagree. Activity calls are given as the source filed them. The call rests on the fitted dose curve; in most records, active means well fitted curve in the direction sought with a large enough effect in the repeat runs; inconclusive means weak or mixed curves; inactive means no such curve, though single readings can be large; an effect the other way counts as inactive or inconclusive.
# Key:
# [1] = Human pregnane X receptor (PXR) small molecule agonists, qHTS cell viability counter screen (AID 1346977); further: nearly all actives have a fitted effect of over 50% in size; further: potency means the concentration at half of the fitted maximal effect
# Summary of the method: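 Tox21 qHTS format; PXR-Luc HepG2, 2,000/well, charcoal-stripped FBS 5%. Cpd exposure 24hr. Read: CellTiter-Fluor fluorescence, multiplexed with luciferase.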
# [2] = Caspase-3/7 induction in HepG2 cells by small molecules, qHTS assay (AID 1346978); further: nearly all actives have a fitted effect of over 15% in size; further: potency means the concentration at half of the fitted maximal effect
# Summary of the method: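 Wild-type HepG2 cells (2,000/well) were settled 5 h at 37 C, 5% CO2, then exposed to compounds in DMSO for 17 h. Caspase-3/7 activity was read by luminescence 30 min after adding Caspase-Glo 3/7 reagent at room temperature.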
# [3] = Caspase-3/7 induction in CHO-K1 cells by small molecules, qHTS assay (AID 1346980); further: nearly all actives have a fitted effect of over 15% in size; further: potency means the concentration at half of the fitted maximal effect
# Summary of the method: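 Wild-type cells were seeded at 1,500 per well and settled 5 hr at 37 C, 5% CO2, then exposed to DMSO-dissolved compounds for 17 hr. Caspase-Glo 3/7 reagent was added, and luminescence was read after 30min at room temperature.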
# [4] = Caspase-3/7 induction in HepG2 cells by small molecules, qHTS cell viability counter screen (AID 1346981); further: nearly all actives have a fitted effect of over 30% in size; further: potency means the concentration at half of the fitted maximal effect
# Summary of the method: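 Counter screen for cytotoxicity: HepG2 exposed 16 hr to compounds, then CellTiter-Fluor viability signal (fluorescence, 1 hr reagent incubation).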
# [5] = biological target: Cytochrome P450 2D6 (Homo sapiens) (UniProt P10635); assay: Cytochrome P450 Family 2 Subfamily D Member 6 (CYP2D6) small molecule antagonists: luciferase reporter qHTS assay (AID 1671196); further: nearly all actives have a fitted effect of over 50% in size; further: potency means the concentration at half of the fitted maximal effect
# Summary of the method: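 Inhibition of CYP2D6 was gauged by loss of luminescence, since light produced tracks the luciferin generated from a proluciferin substrate. A 10 min room-temperature preincubation preceded 1 h NADPH-supported turnover.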
# [6] = biological target: Cytochrome P450 2C19 (Homo sapiens) (UniProt P33261); assay: Cytochrome P450 Family 2 Subfamily C Member 19 (CYP2C19) small molecule antagonists: luciferase reporter qHTS assay (AID 1671197); further: nearly all actives have a fitted effect of over 65% in size; further: potency means the concentration at half of the fitted maximal effect
# Summary of the method: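 Compounds were tested on CYP2C19 activity via proluciferin conversion to luciferin. The 37C, 1 h reaction followed NADPH addition; detection reagent stopped it.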
# [7] = biological target: Cytochrome P450 2C9 (Homo sapiens) (UniProt P11712); assay: Cytochrome P450 Family 2 Subfamily C Member 9 (CYP2C9) small molecule antagonists: luciferase reporter qHTS assay (AID 1671198); further: nearly all actives have a fitted effect of over 50% in size; further: potency means the concentration at half of the fitted maximal effect
# Summary of the method: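 CYP2C9 activity was measured with a P450-Glo proluciferin substrate. Enzyme–substrate mix was held with compound for 10 min at room temperature, then NADPH regeneration solution was added for 1 h at 37C. Luciferin product was read as luminescence.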
# [8] = biological target: Voltage-gated inwardly rectifying potassium channel KCNH2 (Homo sapiens) (UniProt Q12809); assay: Human Ether-a-go-go-Related Gene (hERG) channel small molecule antagonists: fluorescence cell-based qHTS assay (AID 1671200); further: nearly all actives have a fitted effect of over 50% in size; further: potency means the concentration at half of the fitted maximal effect
# Summary of the method: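 Kinetic two-minute fluorescence traces, sampled at 1 s, were collected following thallium stimulus of U2OS cells (1000 per well) that had been cultured overnight at 37 C and loaded with FluxOR II.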
# [9] = biological target: Cytochrome P450 3A4 (Homo sapiens) (UniProt P08684); assay: Cytochrome P450 Family 3 Subfamily A Member 4 (CYP3A4) small molecule antagonists: luciferase reporter qHTS assay (AID 1671201); further: nearly all actives have a fitted effect of over 50% in size; further: potency means the concentration at half of the fitted maximal effect
# Summary of the method: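 Proluciferin-to-luciferin conversion by CYP3A4, NADPH-regenerated, 1 h RT; luminescence read as RLU. Ketoconazole as control.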
# [10] = biological target: Nuclear receptor subfamily 1 group I member 2 (Homo sapiens) (UniProt O75469); assay: Human pregnane X receptor (PXR) small molecule agonists, qHTS assay (AID 1346982); further: nearly all actives have a fitted effect of over 35% in size; further: potency means the concentration at half of the fitted maximal effect
# Summary of the method: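 Luminescence (ONE-Glo, 30 min RT) after 24 hr compound exposure of PXR-Luc HepG2 cells; cells rested 5 hr post-plating in 5% charcoal-stripped FBS medium.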
# [11] = biological target: Cytochrome P450 1A2 (Homo sapiens) (UniProt P05177); assay: Cytochrome P450 Family 1 Subfamily A Member 2 (CYP1A2) small molecule antagonists: luciferase reporter qHTS assay (AID 1671199); further: nearly all actives have a fitted effect of over 50% in size; further: potency means the concentration at half of the fitted maximal effect
# Summary of the method: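 Signal from luciferin formed by CYP1A2 from a proluciferin substrate is read as luminescence, expressed in relative luminescence units. Compounds sit with enzyme 10 min, NADPH-driven reaction runs 1 h, all at room temperature.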
# [12] = Caspase-3/7 induction in CHO-K1 cells by small molecules, qHTS cell viability counter screen (AID 1346979); further: nearly all actives have a fitted effect of over 35% in size; further: potency means the concentration at half of the fitted maximal effect
# Summary of the method: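 CellTiter-Fluor viability check, qHTS format: wild-type CHO-K1, 16hr compound treatment, 1hr reagent incubation, fluorescence read.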
# [13] = biological target: Nuclear receptor subfamily 1 group I member 2 (Homo sapiens) (UniProt O75469); assay: CYP3A4 induction through human pregnane X receptor (PXR) by small molecules, qHTS assay (AID 1346984); further: nearly all actives have a fitted effect of over 40% in size
# Summary of the method: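 DPX-2 reporter cells; 24h cpd, 37C; Luciferin-IPA 3uM final x3h; One-Glo 30 min RT; lumi read.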
# [14] = biological target: Nuclear receptor subfamily 1 group I member 2 (Homo sapiens) (UniProt O75469); assay: Human pregnane X receptor (PXR) activation by small molecules, qHTS assay (AID 1346985); further: nearly all actives have a fitted effect of over 40% in size
# Summary of the method: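 DPX-2 cells (HepG2 co-transfected with a PXR response element and a CYP3A4-promoter luciferase construct) were seeded at 2,000 per well, rested 5 hr at 37C, then exposed to DMSO-dissolved compounds for 24 hr. Activation was read as luciferase luminescence.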
# Sequence of Cytochrome P450 1A2 (Homo sapiens) (P05177 whole entry, looked up): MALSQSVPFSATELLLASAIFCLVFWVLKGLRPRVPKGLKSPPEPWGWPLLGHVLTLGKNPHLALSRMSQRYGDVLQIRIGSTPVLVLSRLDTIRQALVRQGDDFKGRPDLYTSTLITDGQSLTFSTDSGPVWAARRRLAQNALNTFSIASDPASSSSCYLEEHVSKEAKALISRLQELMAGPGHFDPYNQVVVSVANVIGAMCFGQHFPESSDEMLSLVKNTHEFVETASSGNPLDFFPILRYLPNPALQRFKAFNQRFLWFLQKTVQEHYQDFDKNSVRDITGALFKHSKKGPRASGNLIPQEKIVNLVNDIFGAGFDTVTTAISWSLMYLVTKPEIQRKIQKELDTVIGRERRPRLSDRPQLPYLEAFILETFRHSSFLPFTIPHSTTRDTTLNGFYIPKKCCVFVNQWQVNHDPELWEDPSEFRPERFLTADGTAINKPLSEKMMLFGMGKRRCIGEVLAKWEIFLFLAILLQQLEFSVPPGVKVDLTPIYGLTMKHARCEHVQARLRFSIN
# Sequence of Nuclear receptor subfamily 1 group I member 2 (Homo sapiens) (O75469 whole entry, looked up): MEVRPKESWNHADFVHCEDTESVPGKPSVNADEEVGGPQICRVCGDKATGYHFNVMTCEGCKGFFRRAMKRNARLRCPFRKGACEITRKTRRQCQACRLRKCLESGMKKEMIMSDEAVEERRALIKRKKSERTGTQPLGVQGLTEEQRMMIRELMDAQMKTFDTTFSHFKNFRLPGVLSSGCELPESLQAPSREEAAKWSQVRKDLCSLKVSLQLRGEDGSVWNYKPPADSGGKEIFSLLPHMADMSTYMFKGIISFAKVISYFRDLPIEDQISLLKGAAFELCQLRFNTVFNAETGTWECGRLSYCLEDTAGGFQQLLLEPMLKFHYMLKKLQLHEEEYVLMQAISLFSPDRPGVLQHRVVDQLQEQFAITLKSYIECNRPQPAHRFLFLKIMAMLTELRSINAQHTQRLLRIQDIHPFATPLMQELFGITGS
# Sequence of Cytochrome P450 2D6 (Homo sapiens) (P10635 whole entry, looked up): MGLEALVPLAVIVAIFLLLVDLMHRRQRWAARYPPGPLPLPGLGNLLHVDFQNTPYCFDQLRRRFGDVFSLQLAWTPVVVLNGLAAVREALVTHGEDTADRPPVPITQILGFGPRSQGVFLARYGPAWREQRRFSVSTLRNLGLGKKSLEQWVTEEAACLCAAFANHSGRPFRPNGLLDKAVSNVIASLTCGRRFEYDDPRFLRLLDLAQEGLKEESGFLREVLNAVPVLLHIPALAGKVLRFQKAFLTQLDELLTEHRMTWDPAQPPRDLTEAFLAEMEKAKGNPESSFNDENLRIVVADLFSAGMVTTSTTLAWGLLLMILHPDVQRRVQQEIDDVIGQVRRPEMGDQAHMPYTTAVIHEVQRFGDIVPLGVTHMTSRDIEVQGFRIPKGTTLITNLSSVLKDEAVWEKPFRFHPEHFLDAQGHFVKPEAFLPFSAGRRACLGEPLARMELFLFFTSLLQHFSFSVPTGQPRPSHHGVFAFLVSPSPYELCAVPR
# Sequence of Cytochrome P450 2C19 (Homo sapiens) (P33261 whole entry, looked up): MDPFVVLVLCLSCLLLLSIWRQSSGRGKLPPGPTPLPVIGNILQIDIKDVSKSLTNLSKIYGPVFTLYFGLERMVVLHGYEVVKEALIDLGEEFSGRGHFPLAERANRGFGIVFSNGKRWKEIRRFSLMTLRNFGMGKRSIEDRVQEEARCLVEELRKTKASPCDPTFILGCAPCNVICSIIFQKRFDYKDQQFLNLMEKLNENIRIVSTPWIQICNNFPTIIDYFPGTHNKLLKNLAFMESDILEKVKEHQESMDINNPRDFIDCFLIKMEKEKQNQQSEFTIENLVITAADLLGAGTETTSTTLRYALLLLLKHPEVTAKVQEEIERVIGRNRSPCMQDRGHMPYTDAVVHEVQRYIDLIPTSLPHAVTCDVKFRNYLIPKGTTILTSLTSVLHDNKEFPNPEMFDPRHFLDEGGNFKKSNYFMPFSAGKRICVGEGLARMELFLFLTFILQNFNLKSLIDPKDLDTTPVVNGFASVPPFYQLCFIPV
# Sequence of Cytochrome P450 2C9 (Homo sapiens) (P11712 whole entry, looked up): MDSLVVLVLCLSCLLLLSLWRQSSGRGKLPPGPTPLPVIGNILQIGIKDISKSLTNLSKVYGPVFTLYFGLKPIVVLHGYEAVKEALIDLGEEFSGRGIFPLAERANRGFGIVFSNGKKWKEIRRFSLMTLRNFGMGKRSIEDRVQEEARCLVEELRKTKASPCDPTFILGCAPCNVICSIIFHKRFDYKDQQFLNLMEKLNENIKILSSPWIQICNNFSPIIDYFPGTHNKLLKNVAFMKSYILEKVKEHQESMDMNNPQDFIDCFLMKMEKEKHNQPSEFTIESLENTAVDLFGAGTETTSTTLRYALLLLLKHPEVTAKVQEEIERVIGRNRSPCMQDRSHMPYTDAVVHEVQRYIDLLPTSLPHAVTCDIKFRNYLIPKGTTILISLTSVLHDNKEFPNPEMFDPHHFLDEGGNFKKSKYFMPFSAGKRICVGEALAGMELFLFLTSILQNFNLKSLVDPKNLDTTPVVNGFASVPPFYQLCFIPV
# Sequence of Cytochrome P450 3A4 (Homo sapiens) (P08684 whole entry, looked up): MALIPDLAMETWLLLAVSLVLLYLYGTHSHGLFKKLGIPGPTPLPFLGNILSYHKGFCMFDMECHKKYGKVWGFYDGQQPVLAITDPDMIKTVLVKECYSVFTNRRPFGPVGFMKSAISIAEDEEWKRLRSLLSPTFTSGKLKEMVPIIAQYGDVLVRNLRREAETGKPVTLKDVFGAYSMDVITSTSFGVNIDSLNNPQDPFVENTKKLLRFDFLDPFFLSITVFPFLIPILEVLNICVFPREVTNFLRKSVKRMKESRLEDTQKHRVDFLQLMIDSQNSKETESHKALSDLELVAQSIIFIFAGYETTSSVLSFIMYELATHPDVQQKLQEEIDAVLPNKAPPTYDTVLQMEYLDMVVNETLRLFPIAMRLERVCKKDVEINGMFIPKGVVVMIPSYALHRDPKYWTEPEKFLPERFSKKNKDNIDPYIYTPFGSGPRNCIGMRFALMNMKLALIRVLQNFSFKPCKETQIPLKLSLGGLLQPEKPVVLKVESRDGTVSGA
# Sequence of Voltage-gated inwardly rectifying potassium channel KCNH2 (Homo sapiens) (Q12809 whole entry, looked up): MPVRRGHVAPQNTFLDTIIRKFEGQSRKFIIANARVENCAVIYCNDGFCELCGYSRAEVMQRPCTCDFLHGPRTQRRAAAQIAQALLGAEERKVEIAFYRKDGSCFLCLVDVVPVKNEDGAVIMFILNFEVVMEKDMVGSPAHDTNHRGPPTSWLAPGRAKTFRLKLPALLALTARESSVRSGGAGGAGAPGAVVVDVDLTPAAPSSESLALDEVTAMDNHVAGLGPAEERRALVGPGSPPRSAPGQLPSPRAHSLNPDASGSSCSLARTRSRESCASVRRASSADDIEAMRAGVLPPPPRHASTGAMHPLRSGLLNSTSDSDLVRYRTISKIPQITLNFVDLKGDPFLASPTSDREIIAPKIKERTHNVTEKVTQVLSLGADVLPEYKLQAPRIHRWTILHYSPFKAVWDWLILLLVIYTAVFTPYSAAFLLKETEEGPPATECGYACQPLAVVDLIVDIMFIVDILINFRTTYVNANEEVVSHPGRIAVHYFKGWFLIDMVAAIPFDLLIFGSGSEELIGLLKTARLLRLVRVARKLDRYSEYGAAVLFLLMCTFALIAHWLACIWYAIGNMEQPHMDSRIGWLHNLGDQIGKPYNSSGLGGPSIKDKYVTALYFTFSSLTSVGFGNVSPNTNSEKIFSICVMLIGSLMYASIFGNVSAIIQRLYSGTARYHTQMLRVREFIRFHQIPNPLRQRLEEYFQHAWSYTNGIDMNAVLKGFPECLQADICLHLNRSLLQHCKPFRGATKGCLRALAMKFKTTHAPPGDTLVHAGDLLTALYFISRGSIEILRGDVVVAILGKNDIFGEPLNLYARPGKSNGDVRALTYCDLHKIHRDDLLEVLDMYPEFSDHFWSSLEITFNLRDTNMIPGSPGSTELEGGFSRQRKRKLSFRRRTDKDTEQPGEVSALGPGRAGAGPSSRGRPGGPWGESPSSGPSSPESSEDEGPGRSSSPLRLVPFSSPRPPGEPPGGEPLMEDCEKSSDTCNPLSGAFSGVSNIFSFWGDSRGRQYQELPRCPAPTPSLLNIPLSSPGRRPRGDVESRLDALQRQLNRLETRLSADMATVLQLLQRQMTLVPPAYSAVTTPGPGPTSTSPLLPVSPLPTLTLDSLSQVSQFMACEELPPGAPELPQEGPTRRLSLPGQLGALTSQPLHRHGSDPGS
Structure (SMILES),Potency [1],Potency [2],Potency [3],Potency [4],Potency [5],Potency [6],Potency [7],Potency [8],Potency [9],Potency [10],Potency [11],Potency [12],Potency [13],Potency [14]
C=CC(=O)OCC(CO)(COC(=O)C=C)COC(=O)C=C,17.8 µM (active) and 21.7 µM (active),19.4 µM (active) and 24.3 µM (active),2.44 µM (active) and 6.11 µM (active),17.3 µM (active) and 21.7 µM (active),40.1 µM (active) and 63.3 µM (active),25.3 µM (active) and 22.4 µM (active),11.3 µM (active) and 11.2 µM (active),inactive,1.01 µM (active) and 1.12 µM (active),,,,,
Cc1cccc2c1cc1ccc3cccc4ccc2c1c34,inactive,inactive,inactive,,inactive,inactive,inactive,,inactive,inactive,0.205 µM (active),,,
On1ccccc1=S,0.762 µM (active),1.71 µM (active),inactive,15.2 µM (active),,,,inactive,,,,,,
CCCC/C=C/CCCCO,inactive,,inactive,inactive,inactive,inactive,71 µM (active),inactive,inactive,inactive,inactive,inactive,,
CCCCCCOC(=O)c1ccc(O)cc1,inactive,inactive,inactive,,,11.3 µM (active) and 20 µM (active),35.6 µM (active) and 39.9 µM (active),,79.8 µM (active) and inactive,inactive,11.3 µM (active) and 8.94 µM (active),,,
CCCCCCCCCCCCCCCCCC[N+](C)(C)Cc1ccccc1,11 µM (active),,inactive,55 µM (active),0.18 µM (active),56.9 µM (active),40.3 µM (active),2.78 µM (active),40.3 µM (active),1.55 µM (active),,4.9 µM (active),,
CCCCCCCC(=O)[O-].CCCCCCCC(=O)[O-].[Zn+2],inactive,inactive,inactive,inactive,inactive,inactive,,inactive,inactive,inactive,,,,
CCCC(c1cc(C(C)(C)C)c(O)cc1C)c1cc(C(C)(C)C)c(O)cc1C,17.4 µM (active),,inactive,22 µM (active),28.6 µM (active),9.05 µM (active),3.6 µM (active),inactive,5.09 µM (active),1.96 µM (active),,13.9 µM (active),,
Fc1ccc([C@@H]2CCNC[C@H]2COc2ccc3c(c2)OCO3)cc1,29.8 µM (active),inactive,inactive,,,inactive,inactive,,,inactive,12.9 µM (active),,,
CC(C)(C)CC(C)(C)c1ccc(O)c(Cc2ccc(Cl)cc2Cl)c1,18.8 µM (active),26.6 µM (active),21.1 µM (active),,,1.74 µM (active),,inactive,,2.37 µM (active),15.5 µM (active),,inactive,
NC(=O)NS(=O)(=O)c1ccc(N)cc1,inactive,,inactive,inactive,inactive,inactive,inactive,inactive,inactive,inactive,inactive,inactive,inactive,inactive
CCC(Cl)C(Cl)C(Cl)CC(Cl)C(Cl)C(C)Cl (configuration not stated),inactive,inactive,inactive,inactive,35.6 µM (active),1.26 µM (active),,,inactive,21.7 µM (active),35.6 µM (active),,,
Cc1cc(N)c(S(=O)(=O)O)cc1Cl,inactive,inactive,inactive,,inactive,inactive,,inactive,inactive,inactive,,,,
N=C1N=C(N)c2ccccc21,27.3 µM (active),54.5 µM (active),,27.3 µM (active),56.4 µM (active),inactive,inactive,inactive,inactive,24.3 µM (active),,,,
O=C(O)c1ccc(Cl)c(Cl)c1,inactive,inactive,inactive,inactive,inactive,,inactive,inactive,inactive,inactive,,,,
CCCCCCC[N+](CC)(CC)CCCCc1ccc(Cl)cc1,inactive,inactive,inactive,,0.219 µM (active),inactive,inactive,,,inactive,inactive,,inactive,inactive
CCc1cc(Cc2cc(CC)cc(C(C)(C)C)c2O)c(O)c(C(C)(C)C)c1,30.6 µM (active),68.6 µM (active),54.5 µM (active),54.5 µM (active),inactive,,3.17 µM (active),,17.8 µM (active),0.686 µM (active),,,,
